Screens deposited in PubChem BioAssay by National Center for Advancing Translational Sciences (NCATS).
USP1 inh – USP1/UAF1 (human) deubiquitinase inhibition. Potency, µM (titrated, usually from 57.1 µM), inactives show top-dose activity change, negative = inhibition, actives largely listed as inhibitors. O94782. recombinant USP1/UAF1, Ub-Rhodamine cleavage fluorescence. 0.23% of 390,000 active; further: potency means the concentration at half of the fitted maximal effect; on the % scale 0 is the no-effect control and ±100 the full control effect; nearly all actives have a fitted effect of over 60% in size
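Step one: compound is pinned into 1nM USP1/UAF1 in HEPES pH 7.8 buffer with TCEP. Step two: 15 min room-temperature incubation. Step three: Ub-Rho (150nM final) starts cleavage, tracked by fluorescence over six one-minute reads.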
IL1B secr inh – inhibitors of inflammasome signaling (IL-1 beta secretion); THP-1 LPS/ATP IL-1B secretion, AlphaLISA, 16 h; hits give low values; activity change, % at 57.5 µM; 4.7% of 360,000 active; in the data active means activity change below about -50%; inconclusive means mostly about -30% to -49%; further: on the % scale 0 is the no-effect control and ±100 the full control effect
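Secreted IL-1B measured by AlphaLISA bead assay after 16 h compound exposure of THP-1 cells; compounds (final up to 57.5 uM) added 1 h before LPS (250 ng/mL) and ATP (1.25 mM) stimulation; lower signal means less secretion.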
ATXN2 expr inh – reduces ATXN2 reporter expression in HEK-293 cells; 0.72% of 360,000 active; Potency, µM (top dose mostly 57 µM), without a hit: at the highest dose activity change, negative = inhibition, most hits filed as inhibitors; HEK-293 ATXN2-luciferase reporter, luminescence, 24 h; AID 1745845; further: potency means the concentration at half of the fitted maximal effect; on the % scale 0 is the no-effect control and ±100 the full control effect; nearly all actives have a fitted effect of over 55% in size
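qHTS (up to 57 uM final) was run with 24 h compound exposure of reporter cells at 37 °C. Each well was multiplexed: SteadyGlo luminescence measured ATXN2-luciferase expression after a fluorogenic Gly-Phe-AFC viability readout (25 uM final).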
ATXN viability – reduces viability in counter-screen for ATXN expression inhibitors | 0.49% of 400,000 active | S2 cells (HEK-293 line with an ATXN2-luciferase reporter) viability, CellTiter-Fluor protease fluorescence, 24 h | Potency, µM (top dose mostly 56.7 µM), usual class: cytotoxic; further: potency means the concentration at half of the fitted maximal effect; nearly all actives have a fitted effect of over 40% in size
USP2a inh – inhibitors of human ubiquitin-specific protease USP2a; 0.01% of 330,000 active; Potency, µM (titrated, usually from 38.3 µM), for the others: at the highest dose activity change, negative = inhibition, actives largely listed as inhibitors; AID 463254; USP2 core, Ub-CHOP2 coupled fluorogenic reporter, 485/531; O75604;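 further: potency means the concentration at half of the fitted maximal effect; plate controls were DMSO wells for no effect and full inhibition by NEM control for full effect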
Target sequence (O75604 whole entry, looked up): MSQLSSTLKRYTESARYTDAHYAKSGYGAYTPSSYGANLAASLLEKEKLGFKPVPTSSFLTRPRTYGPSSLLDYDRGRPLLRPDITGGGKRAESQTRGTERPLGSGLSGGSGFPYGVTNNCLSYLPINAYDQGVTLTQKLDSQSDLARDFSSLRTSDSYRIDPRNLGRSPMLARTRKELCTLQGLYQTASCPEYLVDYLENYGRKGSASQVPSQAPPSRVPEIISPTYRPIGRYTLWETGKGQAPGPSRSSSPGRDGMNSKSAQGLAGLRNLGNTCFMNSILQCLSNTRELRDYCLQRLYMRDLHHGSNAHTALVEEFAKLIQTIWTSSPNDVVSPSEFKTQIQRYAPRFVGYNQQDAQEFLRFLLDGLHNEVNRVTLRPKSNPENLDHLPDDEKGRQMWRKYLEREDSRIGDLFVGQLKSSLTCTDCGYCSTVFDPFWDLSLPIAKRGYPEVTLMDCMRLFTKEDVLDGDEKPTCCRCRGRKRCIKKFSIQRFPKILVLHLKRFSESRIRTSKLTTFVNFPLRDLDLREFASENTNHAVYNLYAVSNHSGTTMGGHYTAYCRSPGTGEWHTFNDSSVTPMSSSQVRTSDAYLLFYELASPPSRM
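Deubiquitinase activity read as fluorescence (485/531 nm) after Ub-CHOP2 cleavage activates the enterokinase reporter on its substrate; USP2 core 10nM, Ub-CHOP2 and substrate 25nM each, 30min compound preincubation then 60min RT; data normalized to NEM, curves fitted.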
SKNSH spheroid – reduced viability of SK-N-SH 3D spheroids, orthogonal test | shares compounds with ATXN2 expr inh | SK-N-SH 3D spheroid viability, PI/Hoechst imaging, 72 h | Potency, µM (highest dose often 30.7 µM), actives largely listed as inhibitors | 70% of 65 active | AID 1347135
SJ-GBM2 3D tox – SJ-GBM2 spheroid viability loss, orthogonal 3D screen; AID 1347136; SJ-GBM2 3D spheroid viability, PI/Hoechst imaging, 72 h; shares compounds with ATXN2 expr inh; 80% of 65 active; Potency, µM (doses to about 30.7 µM), usual class: inhibitors
Daoy spheroid – Daoy 3D spheroid viability loss. shares compounds with ATXN2 expr inh. Daoy 3D spheroid viability, PI/Hoechst imaging, 72 h. Potency, µM (doses to about 30.7 µM), actives largely listed as inhibitors. 50% of 65 active
TC32 3D caspase – caspase activation in TC32 3D spheroids, orthogonal test. shares compounds with ATXN2 expr inh. TC32 3D spheroids, caspase-3/7 fluorescence imaging, 24 h. Potency, µM (doses to about 30.7 µM), actives largely listed as inhibitors. 30% of 65 active. AID 1347138
TC32 spheroid – TC32 3D spheroid viability loss; shares compounds with ATXN2 expr inh; TC32 3D spheroid viability, PI/Hoechst imaging, 72 h; Potency, µM (titrated, usually from 30.7 µM), most hits filed as inhibitors; 60% of 65 active; AID 1347139
MG63 3D tox – MG-63 (6-TG R) 3D spheroid viability loss | shares compounds with ATXN2 expr inh | MG-63 (6-TG R) 3D spheroid viability, PI/Hoechst imaging, 72 h | Potency, µM (top dose mostly 30.7 µM), most hits filed as inhibitors | 50% of 65 active | AID 1347140
RD 3D tox – kills RD rhabdomyosarcoma spheroids in orthogonal 3D test; shares compounds with ATXN2 expr inh; RD rhabdomyosarcoma 3D spheroid viability, PI/Hoechst imaging, 72 h; Potency, µM (doses to about 30.7 µM), most hits filed as inhibitors; 50% of 65 active; AID 1347141
Active calls of the source: *. Compounds with a hit are over-represented: about 4.8% of the library has one in this group of screens. Unless noted, the call rests on the fitted dose curve; in most records, active means well fitted curve in the direction sought with a large enough effect; inconclusive means small, poorly fitted or top-dose-only effect, or another doubt; inactive means no such curve, though single readings can be large; an effect the other way counts as inactive or inconclusive.

What do the screens show for `Nc1nc(Cl)nc2c1ncn2[C@@H]1O[C@H](CO)[C@@H](O)[C@@H]1F`?
ATXN2 expr inh: 1µM*; ATXN viability: inconclusive; SKNSH spheroid: inactive; SJ-GBM2 3D tox: 0.0228µM*; Daoy spheroid: inconclusive; TC32 3D caspase: inactive; TC32 spheroid: 5.11µM*; MG63 3D tox: 0.162µM*; RD 3D tox: inconclusive

What do the screens show for `COc1ccc2sc(N(CCCN(C)C)C(=O)c3ccc(S(=O)(=O)N4CCCC4)cc3)nc2c1`?
USP1 inh: -6.0%; IL1B secr inh: inconclusive; ATXN2 expr inh: -7.9%; ATXN viability: inactive; USP2a inh: -0.1%

What do the screens show for `CCCCCCCCN1C(=O)[C@H](CC(=O)NCC2CCCCC2)C[C@@]2(C(=O)OCC)CCC=C12`?
IL1B secr inh: -25.3

How did C[C@]12C=CC(=O)C=C1CC[C@H]1[C@@H]3C[C@@H](O)[C@](O)(C(=O)CO)[C@@]3(C)C[C@H](O)[C@@]12F do in these assays?
USP1 inh: -10.1%; IL1B secr inh: inconclusive; ATXN2 expr inh: -5.1%; ATXN viability: inactive; USP2a inh: -6.0%; SKNSH spheroid: inconclusive; SJ-GBM2 3D tox: 0.456µM*; Daoy spheroid: inactive; TC32 3D caspase: inconclusive; TC32 spheroid: 7.22µM*; MG63 3D tox: inactive; RD 3D tox: inactive

Results for Cc1cc2[nH]c(=O)c(=O)[nH]c2cc1S(=O)(=O)Nc1cccc(F)c1 ?
USP1 inh: -18.9%; IL1B secr inh: -9.4; ATXN viability: inactive; USP2a inh: 0.8%

What do the screens show for `COc1ccc2c(c1)OC(C)CN(CCC(=O)NCC1OCCc3ccccc31)C2` (centres undefined)?
ATXN viability: inactive

How did Cc1cc(N(C)Cc2ccccc2)nc(-c2ccccc2)n1 do in these assays?
USP1 inh: -18.7%; IL1B secr inh: 23.1; ATXN2 expr inh: -12.0%; ATXN viability: inactive; USP2a inh: -2.5%

How did COc1ccc(S(=O)(=O)Nc2cccnc2Nc2ccc(O)cc2)cc1 do in these assays?
ATXN2 expr inh: -14.9%; SKNSH spheroid: 0.323µM*; SJ-GBM2 3D tox: 0.228µM*; Daoy spheroid: inconclusive; TC32 3D caspase: 1.02µM*; TC32 spheroid: 0.574µM*; MG63 3D tox: inconclusive; RD 3D tox: 0.456µM*

What do the screens show for `COc1ccc(-c2nc(N3CCOCC3)c3sc(CN(C)c4ncc(C(=O)NO)cn4)cc3n2)cn1`?
ATXN2 expr inh: 13.4%; SKNSH spheroid: 5.11µM*; SJ-GBM2 3D tox: 11.4µM*; Daoy spheroid: 5.11µM*; TC32 3D caspase: inactive; TC32 spheroid: inactive; MG63 3D tox: inconclusive; RD 3D tox: inactive
